Source: PubChem BioAssay AID485336 (The Scripps Research Institute Molecular Screening Center, 2010)
Results with a measured potency or affinity are listed apart. Calls of active or inactive are those of the source.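 How the source made its calls: active means average inhibition at 10 µM of 40% or more; inactive means average inhibition at 10 µM below 40%.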

biological target: Krueppel-like factor 5 (Homo sapiens) (UniProt Q13887); test: reduction of KLF5 protein levels, late-stage follow-up, orthogonal assay for KLF5 inhibitor project, western blot, chemiluminescence, DLD-1 cells, titration (AID 485336); details: DLD-1 KLF5 protein level, 24 h; series mostly up to 20 µM
Sequence (Q13887 whole entry, looked up): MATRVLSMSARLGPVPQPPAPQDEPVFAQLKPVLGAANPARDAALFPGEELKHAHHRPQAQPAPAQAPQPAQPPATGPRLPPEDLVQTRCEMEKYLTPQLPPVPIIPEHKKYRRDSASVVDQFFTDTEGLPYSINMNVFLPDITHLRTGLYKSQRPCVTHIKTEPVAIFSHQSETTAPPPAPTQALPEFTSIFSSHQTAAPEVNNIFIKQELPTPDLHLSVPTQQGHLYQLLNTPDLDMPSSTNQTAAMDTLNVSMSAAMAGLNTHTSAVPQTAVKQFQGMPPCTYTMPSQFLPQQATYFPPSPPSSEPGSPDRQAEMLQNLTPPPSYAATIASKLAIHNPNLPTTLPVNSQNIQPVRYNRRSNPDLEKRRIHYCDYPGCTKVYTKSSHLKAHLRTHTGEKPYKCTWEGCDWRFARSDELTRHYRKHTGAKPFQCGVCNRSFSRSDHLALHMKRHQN

outcome, inactive:
CCCc1ccc(-c2ccc(/C=C/C(=O)O)cc2)nc1
CCOC(=O)c1sc(NC(=O)c2ccc3ncsc3c2)nc1C
CCOC(=O)c1sc(NC(=O)c2cc3c(s2)CCC(C)C3)nc1C (stereo not given)
Cc1ccc2nc(NC(=O)CCCc3nc4ccccc4s3)sc2c1
COC(=O)c1ccc2nc(Nc3nc4ccc(F)cc4s3)sc2c1
